From PubChem BioAssay come the findings set out here.

The nature of assay [1]: rapamycin-like changes in RPL19A-GFP expression – cell-based, S. cerevisiae, multiplex flow cytometry, primary screen (AID 1862; in the data active = percent of DMSO control GFP below about 86%;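 also: lower values mimic rapamycin by blocking the RPL19A rise seen in DMSO cells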). To be noted: S. cerevisiae RPL19A-GFP strain, flow cytometry fluorescence, 3 h; at 10 µM; stronger effect = lower value.
A short description of assay [2]: TOR pathway GLN3 branch reporter MEP2-GFP changes – S. cerevisiae, multiplex flow cytometry, primary screen (AID 1867;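 active = GFP response, as percent of the DMSO control, above the screen-wide mean plus 3 SD, about 139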;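 also: median GFP channel fluorescence of barcode-gated MEP2-GFP cells measured by flow cytometry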). The following applies: S. cerevisiae MEP2-GFP strain, 3 h, at 10 µM, stronger effect = higher value, 100% means same as DMSO wells.
Assay [3] is described as follows: TOR pathway RTG branch CIT2 reporter changes – S. cerevisiae, GFP fusion, multiplex flow cytometry, primary screen (AID 1870;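 active = percent response above a set limit, the screen-wide mean plus 3 SD, cut at about 130% in these data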;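 also: barcoded CIT2-GFP strain pooled with four other GFP strains with rapamycin as positive control; median GFP fluorescence per well over plate mean of DMSO wells so 100% = DMSO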). To be noted: S. cerevisiae CIT2-GFP expression, 3 h, at 10 µM, stronger effect = higher value.
The nature of assay [4]: TOR pathway LAP4-GFP level changes – S. cerevisiae, multiplex flow cytometry, primary screen (AID 1873;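 active = GFP signal, as percent of the solvent control, above the screen mean plus 3 SD, about 149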). The following applies: S. cerevisiae LAP4-GFP expression, 3 h, at 10 µM, stronger effect = higher value.
Assay [5] can be described thus: yeast AGP1-GFP level changes, GLN3 branch – cell-based, multiplex flow cytometry, S. cerevisiae, primary screen (AID 1887;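 active = GFP signal above the screen-wide mean plus 3 SD, that is over about 124.5% of the solvent control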;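 also: AGP1-GFP fusion strain of S. cerevisiae within a five-strain barcoded multiplex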). The following applies: 3 h, at 10 µM, stronger effect = higher value.
Assay [6] can be described thus: reduced mouse 2C T cell binding to pMHC/ICAM-1 vesicles – MLPCN validation set, flow cytometry, LFA-1/ICAM-1 modulator project, pilot screen (AID 2523;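 active = response below a set limit, under 55% cells CD8-positive and vesicle-bound, and CD8 cells' 90th-percentile brightness under 279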;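 as to vesicle binding response: mean PE anti-B7-1 fluorescence of CD8+ cells relative to row control; 100% = QL9-loaded vesicles with DMSO vehicle in the same plate row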). The following applies: 2C mouse CD8+ T cells, at 7 µM, stronger effect = lower value; double positive events: measured here: CD8+/vesicle+ event percentage.
The target of assay [7] is Integrin beta-1 (Homo sapiens) + Integrin alpha-4 (Homo sapiens) (UniProt P13612+P05556). The assay is described as follows: alpha4beta1 integrin LIBS antibody binding reduction – U937 cells, HUTS-21 mAb, flow cytometry, validation set, VLA-4 allosteric modulator project, pilot screen (AID 2674;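 active = inhibition above 50%, about 3 SD of the validation set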;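 also: antibody binding induced by the VLA-4 ligand LDV present at three times its Kd; 0% = LDV ligand with antibody and no compound and 100% = antibody without LDV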). To be noted: HUTS-21 LIBS mAb binding, at 6.7 µM, stronger effect = higher value, binding induced by LDV ligand.

Assay [8] is described as follows: calorie-restriction mimetic ROS inhibitors, yeast – validation compound set, pilot screen (AID 2706;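 active = superoxide response below 65% of plate, a cut near 3 SD across the whole screen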;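 also: yeast exposed to compound for one week at 30 degrees C before staining; 100% = mean of all compound wells on the same plate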). To be noted: S. cerevisiae aging, superoxide DHE fluorescence; at 10 µM, stronger effect = lower value.
The target of assay [9] is Beta-adrenergic receptor kinase 1 (Homo sapiens) (UniProt P25098). The assay can be described thus: GRK2 binders displacing RNA aptamer, biochemical, validation, human GRK2, bead flow cytometry (AID 488806;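 active = aptamer binding inhibition above 30%, about 3 SD of noise from non-fluorescent compounds; inactive = inhibition at or below 30%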). The following applies: bead-bound GRK2, FAM-aptamer displacement, at 10 µM, stronger effect = higher value.
Assay [10] addresses AP-2 complex subunit beta (Homo sapiens) (UniProt P63010). The assay can be described thus: beta-arrestin/AP2 interaction blockers – biochemical, validation set, GST-AP2 beads, flow cytometry, pilot screen (AID 504541;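 active = inhibition above 54%, about 3 SD of non-fluorescent compounds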;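 also: AP2 carries R879A mutation and is captured from E. coli lysate; bead-bound FITC arrestin peptide fluorescence measuring arrestin peptide binding to AP2; 0% = DMSO wells and 100% = excess unlabeled arrestin peptide control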). The following applies: FITC arrestin peptide, at 10 µM, stronger effect = higher value, AP2 beta2 appendage fragment, R879A mutant.
Assay [11] in a line: cytosolic pH regulators acting via V-ATPase – S. cerevisiae, pHLuorin, HTS validation (AID 504600; in the data active = response above about 15%;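 also: plate controls were DMSO for no effect and reference compound for full effect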). To be noted: V-ATPase proton transport, at 10 µM, stronger effect = higher value.
The subject of assay [12] is anti-desmoglein-3 scFv antibody binding to human DSG3. The assay can be described thus: blockers of pathogenic pemphigus antibody–desmoglein-3 binding – biochemical, validation compound set, bead-based, flow cytometry, pilot screen (AID 588368;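 active = binding below the plate cutoff, the plate median minus 3 SD, with a reading above zero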;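 also: signal is the median channel fluorescence of bead-bound GFP antibody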). To be noted: Protein G beads, DSG3-Fc, scFv-GFP binding, at 10 µM, stronger effect = lower value.
A short description of assay [13]: Nile Red efflux blockade in pump-expressing yeast – validation compound set, multiplex, phenotypic, pilot screen (AID 588506;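 active = efflux inhibition above 0.42, the validation set average plus 4 SD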;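 also: Nile Red retained in cells so higher fluorescence means more efflux inhibition; 0 = negative control wells and 1 = enniatin B 25 µM full block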). The following applies: S. cerevisiae pump-expressing triplex, Nile Red efflux flow cytometry; at 10 µM; stronger effect = higher value; the pumps come from Candida albicans.
The target of assay [14] is ATP-binding cassette sub-family B member 6 (Homo sapiens) (UniProt Q9NP58). The assay is described as follows: blockers of ABCB6-driven porphyrin uptake – K562-ABCB6 cells, flow cytometry, validation set, pilot screen (AID 588550;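 active = inhibition above the screen-wide mean plus 3 SD, about 51%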;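 also: 0% = DMSO wells and 100% = benzethonium chloride 70 µM positive control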). The following applies: K562-ABCB6 porphyrin accumulation, 1 h, at 10 µM, stronger effect = higher value.
Assay [15] in a line: AML differentiation inducers, ER-HoxA9 marrow cells – cell-based, GFP/MAC1 double positive, flow cytometry, validation set, primary screen (AID 588685).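 Also: compound exposure lasts four days before antibody staining and flow analysis; 0% = DMSO wells and 100% = 5 µM fulvestrant positive control.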 To be noted: stronger effect = higher value, normalized: vehicle 0, fulvestrant 100.

Results filed as inconclusive are left out. Activity calls are given as the source filed them.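 The calls were made as follows, unless noted: active = differentiation response of at least 50%, scaled between solvent and reference control, from cells with both markers; inactive = the rest.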

Chain of Integrin beta-1 (Homo sapiens) + Integrin alpha-4 (Homo sapiens) (P05556 whole entry, looked up): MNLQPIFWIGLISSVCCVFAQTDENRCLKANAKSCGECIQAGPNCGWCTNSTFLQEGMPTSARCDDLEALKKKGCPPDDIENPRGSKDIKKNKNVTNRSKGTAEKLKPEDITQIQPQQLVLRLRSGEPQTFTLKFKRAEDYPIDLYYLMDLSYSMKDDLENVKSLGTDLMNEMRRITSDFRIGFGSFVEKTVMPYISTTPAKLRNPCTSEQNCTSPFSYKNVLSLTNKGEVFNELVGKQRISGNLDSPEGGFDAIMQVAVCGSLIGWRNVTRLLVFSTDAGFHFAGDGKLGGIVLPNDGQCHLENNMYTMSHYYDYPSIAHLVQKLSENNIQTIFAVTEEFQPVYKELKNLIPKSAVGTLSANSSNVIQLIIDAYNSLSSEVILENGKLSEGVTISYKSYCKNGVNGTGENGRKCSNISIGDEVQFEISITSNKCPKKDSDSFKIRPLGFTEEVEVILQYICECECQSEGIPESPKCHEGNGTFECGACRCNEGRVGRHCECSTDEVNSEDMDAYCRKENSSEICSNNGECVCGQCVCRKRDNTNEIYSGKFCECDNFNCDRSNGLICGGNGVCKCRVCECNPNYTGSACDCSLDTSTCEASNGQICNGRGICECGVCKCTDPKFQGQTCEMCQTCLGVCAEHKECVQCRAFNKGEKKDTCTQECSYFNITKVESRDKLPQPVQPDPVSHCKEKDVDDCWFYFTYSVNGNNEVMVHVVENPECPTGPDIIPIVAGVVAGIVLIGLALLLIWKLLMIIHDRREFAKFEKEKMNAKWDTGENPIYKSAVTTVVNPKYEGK
Chain of Integrin beta-1 (Homo sapiens) + Integrin alpha-4 (Homo sapiens) (P13612 whole entry, looked up): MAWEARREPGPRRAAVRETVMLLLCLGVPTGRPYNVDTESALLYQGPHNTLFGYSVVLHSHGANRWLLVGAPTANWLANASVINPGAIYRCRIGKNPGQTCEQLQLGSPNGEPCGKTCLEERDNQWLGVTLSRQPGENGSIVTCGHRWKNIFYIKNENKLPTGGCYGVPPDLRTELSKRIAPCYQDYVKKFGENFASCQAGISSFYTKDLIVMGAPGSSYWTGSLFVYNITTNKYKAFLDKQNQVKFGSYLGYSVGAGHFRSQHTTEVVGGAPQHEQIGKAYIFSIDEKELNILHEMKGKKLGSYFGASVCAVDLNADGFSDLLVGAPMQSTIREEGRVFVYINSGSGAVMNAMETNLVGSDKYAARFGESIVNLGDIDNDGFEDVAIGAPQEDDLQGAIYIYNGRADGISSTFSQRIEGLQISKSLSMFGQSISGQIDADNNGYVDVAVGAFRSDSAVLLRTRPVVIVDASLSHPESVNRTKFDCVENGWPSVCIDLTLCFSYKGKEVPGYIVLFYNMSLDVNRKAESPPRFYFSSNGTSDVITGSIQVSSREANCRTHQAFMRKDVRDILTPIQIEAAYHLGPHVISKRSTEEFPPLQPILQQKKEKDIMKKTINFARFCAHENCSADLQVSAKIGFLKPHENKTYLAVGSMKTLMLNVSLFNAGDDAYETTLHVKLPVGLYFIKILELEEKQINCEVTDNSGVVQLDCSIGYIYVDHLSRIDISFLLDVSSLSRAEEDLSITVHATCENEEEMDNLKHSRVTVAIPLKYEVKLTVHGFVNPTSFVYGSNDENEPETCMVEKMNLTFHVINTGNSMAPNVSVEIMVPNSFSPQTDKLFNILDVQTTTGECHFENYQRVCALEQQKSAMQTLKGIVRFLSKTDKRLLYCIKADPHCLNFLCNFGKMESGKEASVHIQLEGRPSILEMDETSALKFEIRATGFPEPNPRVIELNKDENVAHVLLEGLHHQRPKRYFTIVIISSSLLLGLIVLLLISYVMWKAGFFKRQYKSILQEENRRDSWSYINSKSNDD
Chain of Beta-adrenergic receptor kinase 1 (Homo sapiens) (P25098 whole entry, looked up): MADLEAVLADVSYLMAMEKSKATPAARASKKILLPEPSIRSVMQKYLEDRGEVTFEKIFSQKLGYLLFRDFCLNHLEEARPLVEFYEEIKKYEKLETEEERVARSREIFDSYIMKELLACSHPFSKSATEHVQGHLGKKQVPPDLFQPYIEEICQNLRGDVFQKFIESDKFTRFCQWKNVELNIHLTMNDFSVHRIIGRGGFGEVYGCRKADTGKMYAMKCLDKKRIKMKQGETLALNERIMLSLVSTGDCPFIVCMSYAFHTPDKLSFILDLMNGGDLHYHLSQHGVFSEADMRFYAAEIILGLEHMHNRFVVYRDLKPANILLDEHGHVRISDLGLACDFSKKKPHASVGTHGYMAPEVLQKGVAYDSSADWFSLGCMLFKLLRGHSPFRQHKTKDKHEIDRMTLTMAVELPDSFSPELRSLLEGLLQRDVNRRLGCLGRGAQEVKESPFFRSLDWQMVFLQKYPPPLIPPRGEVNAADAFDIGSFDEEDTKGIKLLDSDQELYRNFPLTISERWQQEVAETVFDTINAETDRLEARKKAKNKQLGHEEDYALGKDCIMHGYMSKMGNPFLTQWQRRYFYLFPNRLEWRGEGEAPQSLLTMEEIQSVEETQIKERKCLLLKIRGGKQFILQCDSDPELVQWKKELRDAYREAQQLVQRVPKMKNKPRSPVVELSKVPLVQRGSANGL
Chain of AP-2 complex subunit beta (Homo sapiens) (P63010 whole entry, looked up, the tested form may be a part, one chain of several): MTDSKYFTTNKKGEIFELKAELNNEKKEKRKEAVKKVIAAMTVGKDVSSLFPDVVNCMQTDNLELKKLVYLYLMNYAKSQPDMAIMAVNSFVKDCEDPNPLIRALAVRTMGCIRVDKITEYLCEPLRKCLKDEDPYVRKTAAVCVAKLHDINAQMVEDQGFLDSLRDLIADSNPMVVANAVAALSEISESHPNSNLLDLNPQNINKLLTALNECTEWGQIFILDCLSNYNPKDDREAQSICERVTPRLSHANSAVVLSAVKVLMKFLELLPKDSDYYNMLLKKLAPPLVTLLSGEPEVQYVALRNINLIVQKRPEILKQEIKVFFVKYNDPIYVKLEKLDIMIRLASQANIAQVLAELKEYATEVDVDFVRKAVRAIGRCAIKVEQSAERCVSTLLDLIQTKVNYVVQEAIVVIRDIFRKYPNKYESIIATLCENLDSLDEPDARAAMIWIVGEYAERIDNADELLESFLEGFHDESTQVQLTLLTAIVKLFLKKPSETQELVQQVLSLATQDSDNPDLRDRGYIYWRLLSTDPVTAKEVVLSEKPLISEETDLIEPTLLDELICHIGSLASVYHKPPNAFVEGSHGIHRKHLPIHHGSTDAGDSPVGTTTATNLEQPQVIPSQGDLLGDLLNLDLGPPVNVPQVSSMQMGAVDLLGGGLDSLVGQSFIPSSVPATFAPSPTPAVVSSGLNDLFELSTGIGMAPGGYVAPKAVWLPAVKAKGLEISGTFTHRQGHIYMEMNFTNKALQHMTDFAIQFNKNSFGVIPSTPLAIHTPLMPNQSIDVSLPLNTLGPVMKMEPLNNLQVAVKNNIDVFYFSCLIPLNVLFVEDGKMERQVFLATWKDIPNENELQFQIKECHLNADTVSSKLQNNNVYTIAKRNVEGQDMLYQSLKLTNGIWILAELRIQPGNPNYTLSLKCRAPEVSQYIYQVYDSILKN
Chain of ATP-binding cassette sub-family B member 6 (Homo sapiens) (Q9NP58 whole entry, looked up): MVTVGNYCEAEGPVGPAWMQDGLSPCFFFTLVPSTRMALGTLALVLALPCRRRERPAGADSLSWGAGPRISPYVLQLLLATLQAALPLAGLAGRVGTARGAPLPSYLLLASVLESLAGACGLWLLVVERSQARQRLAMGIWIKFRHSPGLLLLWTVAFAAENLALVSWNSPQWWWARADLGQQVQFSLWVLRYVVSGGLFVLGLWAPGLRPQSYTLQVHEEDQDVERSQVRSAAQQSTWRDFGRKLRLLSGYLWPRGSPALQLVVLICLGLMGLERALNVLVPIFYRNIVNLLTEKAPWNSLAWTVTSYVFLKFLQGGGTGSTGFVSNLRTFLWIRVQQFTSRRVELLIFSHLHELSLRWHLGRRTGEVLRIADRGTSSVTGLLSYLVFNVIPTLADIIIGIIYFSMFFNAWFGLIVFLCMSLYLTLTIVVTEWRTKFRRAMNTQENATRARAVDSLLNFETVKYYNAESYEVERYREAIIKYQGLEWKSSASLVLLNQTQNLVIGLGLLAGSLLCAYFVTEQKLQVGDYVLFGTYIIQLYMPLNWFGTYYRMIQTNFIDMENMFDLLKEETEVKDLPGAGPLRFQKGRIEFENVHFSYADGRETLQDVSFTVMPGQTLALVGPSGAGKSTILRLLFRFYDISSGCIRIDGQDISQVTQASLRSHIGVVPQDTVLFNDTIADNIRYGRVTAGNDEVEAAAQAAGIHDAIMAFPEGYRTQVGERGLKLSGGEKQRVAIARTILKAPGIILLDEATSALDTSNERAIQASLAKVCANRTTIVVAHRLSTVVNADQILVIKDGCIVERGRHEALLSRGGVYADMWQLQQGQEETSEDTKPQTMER

`CN1CCC(=C2c3ccccc3C=Cc3ccccc32)CC1`: the percent of DMSO control GFP in assay [1] was 98.8% (inactive). Moreover, the GFP response vs DMSO in assay [2] was 99.9% (inactive); in [4], 104% (inactive). For the same molecule, in assay [3], the percent response of DMSO control was 105% (inactive). Moreover, the GFP response, % of DMSO in [5] is 99.7% (inactive). The same molecule returned a double positive events in assay [6] of 62.8%. Besides, the vesicle binding response in [6] is 194% (inactive). The inhibition in assay [7] is 13.8% (inactive); in assay [10], 24.3% (inactive); in assay [14], 8% (inactive). For the same molecule, in assay [8], the superoxide response (% of plate) is 88.8% (inactive). Also, in assay [9], the aptamer binding inhibition is -3% (inactive). Further, the response in assay [11] was -5.41% (inactive). In addition, the binding (% of control) in [12] was 97.2% (inactive). For the same molecule, the efflux inhibition (fraction of control) in assay [13] is -0.09 (inactive). In addition, the differentiation response in assay [15] was -29.3% (inactive).
Regarding `CN1C(=O)C(O)(CC(=O)c2ccccc2O)c2cc(Br)ccc21` (stereo not given), the percent of DMSO control GFP in [1] was 100% (inactive). The GFP response vs DMSO is 107% (inactive) in assay [2] and 115% (inactive) in assay [4]. The percent response of DMSO control in [3] was 109% (inactive). The GFP response, % of DMSO in [5] was 106% (inactive). In [6], this molecule displayed a double positive events of 57.7%. Also, in assay [6], the vesicle binding response is 199% (inactive). Moreover, the inhibition in [7] was 16.6% (inactive); in assay [10] it was 4.33% (inactive); in [14] it was 9% (inactive). The superoxide response (% of plate) in [8] is 101% (inactive). Further, in assay [9], the aptamer binding inhibition was 0% (inactive). Moreover, in assay [11], the response was 0.66% (inactive). Moreover, in assay [12], the binding (% of control) was 99% (inactive). For the same molecule, the efflux inhibition (fraction of control) in assay [13] was -0.09 (inactive). For the same molecule, the differentiation response in assay [15] is 7.87% (inactive).
As for `CC(C)(C)c1csc(N/N=C/c2cccnc2)n1`, the percent of DMSO control GFP in assay [1] was 99% (inactive). The GFP response vs DMSO in [2] was 106% (inactive); in assay [4], 107% (inactive). In addition, the percent response of DMSO control in assay [3] is 95.9% (inactive). Besides, the GFP response, % of DMSO in assay [5] was 87.4% (inactive). In [6], this molecule had a double positive events of 53.8%. Also, in [6], the vesicle binding response was 163% (inactive). Moreover, the inhibition was 17.5% (inactive) in [7], 5.38% (inactive) in [10] and 7% (inactive) in [14]. For the same molecule, the superoxide response (% of plate) in assay [8] is 96% (inactive). Moreover, the aptamer binding inhibition in assay [9] is 5% (inactive). In addition, the response in [11] was 1.92% (inactive). Besides, the binding (% of control) in [12] is 99.3% (inactive). In [13], the efflux inhibition (fraction of control) was -0.12 (inactive). In addition, the differentiation response in assay [15] was 4.64% (inactive).
For the molecule `CN=C1c2cc3cc(OC)ccc3n2CCN1C`, the percent of DMSO control GFP in assay [1] is 101% (inactive). Also, the GFP response vs DMSO is 97.9% (inactive) in assay [2] and 93.3% (inactive) in assay [4]. Moreover, in assay [3], the percent response of DMSO control is 102% (inactive). In addition, the GFP response, % of DMSO in [5] is 99% (inactive). For the same molecule, the double positive events in assay [6] stood at 62%. The vesicle binding response in [6] is 177% (inactive). For the same molecule, the inhibition was 11.9% (inactive) in [7], 14.9% (inactive) in assay [10] and 2% (inactive) in [14]. In assay [8], the superoxide response (% of plate) was 103% (inactive). Also, in assay [9], the aptamer binding inhibition is 4% (inactive). Also, in [11], the response was -2.85% (inactive). Besides, the binding (% of control) in [12] was 98.8% (inactive). Further, the efflux inhibition (fraction of control) in [13] is 0.1 (inactive). In addition, the differentiation response in assay [15] was 12.7% (inactive).
Turning to `CN1CCC(OC(c2ccccc2)c2ccccc2)CC1`, the percent of DMSO control GFP in assay [1] is 104% (inactive). Also, the GFP response vs DMSO in assay [2] and in assay [4] was 105% (inactive) each time. The percent response of DMSO control in [3] is 104% (inactive). Besides, the GFP response, % of DMSO in [5] is 104% (inactive). The molecule further returned a double positive events in assay [6] of 66.3%. In assay [6], the vesicle binding response was 186% (inactive). Moreover, the inhibition is 7.22% (inactive) in assay [7], -2.62% (inactive) in [10] and 9% (inactive) in assay [14]. For the same molecule, in assay [8], the superoxide response (% of plate) is 95.8% (inactive). The aptamer binding inhibition in assay [9] was 3% (inactive). The response in [11] was 1.48% (inactive). Moreover, in assay [12], the binding (% of control) was 102% (inactive). In addition, the efflux inhibition (fraction of control) in assay [13] was 0.03 (inactive). The differentiation response in assay [15] is 4.64% (inactive).
